Source: PubChem BioAssay (NCI)
Values joined by “and” are separate entries in the source; they are usually repeats but may differ in a detail not shown here. Equal entries are not always repeated. Compounds without any hit were thinned out: in the full panel of roughly 83,000, 20% have a hit.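 Cells were grown in 96-well plates and exposed to the test compound at a single concentration for 48 hours; results are reported as percent growth, with values below 10 considered active.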 Unmarked numbers belong to inactive results. Active and inactive are the calls of the source.

system: HL-60(TB) leukemia; assay: NCI-60 one-dose screen, 48 h (100 = growth as untreated, 0 = no growth, -100 = all killed); conditions: 10 µM unless noted

**Q.** Which growth does the source give for `O=C(CSc1nc2ccc([N+](=O)[O-])cc2[nH]1)Nc1ccc(F)cc1` here?
**A.** 71.6%

**Q.** How did the growth turn out when `COc1cc2cc(Oc3ccc(NC(=O)Nc4cc(C(F)(F)F)cc(C(F)(F)F)c4)cc3)c(C)nc2cc1OCCN1CCOCC1` was run?
**A.** 1.68% (active)

**Q.** For `S=c1ssnc1-c1ccccn1`, which growth is on record?
**A.** -43.5% (active)

**Q.** How did the growth turn out when `NC(Cc1c[nH]c2ccccc12)C(=O)O` (stereo not given) was run?
**A.** 108% and 109%

**Q.** For `O=C(Nc1ccc(Oc2cccc(Cl)c2)c(Cl)c1)c1cnccn1`, which growth is on record?
**A.** 1.5% (active)

**Q.** How did the growth turn out when `N#CC1=C(N)Oc2cc(N)ccc2C1c1cccnc1` (stereo not given) was run?
**A.** 96.6%

**Q.** For `Cn1c2c(c3ccc(Cl)cc31)-n1cccc1C2=O`, which growth is on record?
**A.** 64.9%

**Q.** `CC(=O)c1cccc(NS(=O)(=O)c2cccc(C(=O)Nc3ccc(Br)cc3)c2)c1` was tested. Which growth did it give?
**A.** 48.7% [25 µM]

**Q.** `COc1cc(OC)cc(-c2ccc(-c3ccc(C(=N)N)cn3)o2)c1` was tested. Which growth did it give?
**A.** -65.7% (active)

**Q.** For `Clc1cc(Cl)cc(-c2ccc(-c3ccc(/C=N/NC4=NCCN4)cc3)s2)c1`, which growth is on record?
**A.** 19.6%

**Q.** Which growth does the source give for `CCCCCCCC[Si](OCC)(OCC)OCC` here?
**A.** 94.3%

**Q.** With `O=C(Nc1ccc(Cl)cc1)Nc1ccccc1CNc1nc(Nc2ccc(OCCN3CCCC3)cc2)ncc1Cl` as the compound, how does the growth read?
**A.** -45.1% (active)

**Q.** For `O=C1COCCN1c1ccc(Nc2nc(Cl)nc(OCc3cn(Cc4ccccc4)nn3)n2)cc1`, which growth is on record?
**A.** 40.3%

**Q.** `O=C(Nc1ccc(F)cc1F)c1cc(F)ccc1O` was tested. Which growth did it give?
**A.** -25.4% (active)

**Q.** Which growth does the source give for `CCC(=O)OC1=C(C)SC2=NC(c3ccc(Cl)c(Cl)c3)=CC(c3cc(OC)c(OC)c(OC)c3)N21` (stereo not given) here?
**A.** 97.8%
